Inconclusive results are not listed. A call without a number means that no potency is given here. Active and inactive are the calls of the source. Calls follow the shape of the dose curve; as a rule, active = well fitted cell-killing curve with a large enough effect in the repeat runs; inconclusive = weak or mixed curves; inactive = no such curve, though single readings can be large or run the other way.
test: qHTS assay to identify small molecule antagonists of the androgen receptor (AR) signaling pathway - cell viability counter screen (AID 743033; also: nearly all actives have a fitted effect of over 45% in size); conditions: AR-bla HEK293 viability, CellTiter-Glo luminescence, 16 h; series mostly up to 58.5 µM
Text: National Center for Advancing Translational Sciences [NCATS]
NIH Chemical Genomics Center [NCGC]
U.S. Environmental Protection Agency [EPA]
National Institutes of Environmental Health Sciences [NIEHS]
National Toxicology Program [NTP]
U.S. Food and Drug Administration [FDA]
Androgen receptor (AR), a nuclear hormone receptor, plays a critical role in AR-dependent prostate cancer and other androgen related diseases. Endocrine disrupting chemicals (EDCs) and their interactions with steroid hormone receptors like AR may cause disruption of normal endocrine function as well as interfere with metabolic homeostasis, reproduction, developmental and behavioral functions. To identify the compounds that inhibit AR signaling, GeneBLAzer AR-UAS-bla-GripTite cell line (Invitrogen, Carlsbad, CA, USA) containing a beta-lactamase reporter gene under control of an Upstream Activator Sequence (UAS) stably integrated into HEK293 cells was used to screen the Tox21 10K compound library. The cytotoxicity of the Tox21 compound library against the AR-bla cell line was tested in parallel by measuring the cell viability using CellTiter-Glo assay in the same wells.
Tox21 Assay Protocol Summary:
AR-bla cells were dispensed at 2,000 cells/5 uL of assay medium per well into black wall/clear-bottom 1536-well plates using a Multidrop Combi (ThermoFisher Scientific, Waltham, MA) dispenser. After the assay plates were incubated at a 37C and 5% CO2 for 4 hr, 23 nL of compounds dissolved in DMSO, positive controls or DMSO only was transferred to the assay plate by a Pintool station (Kalypsys, San Diego, CA), followed by addition of 1 uL of agonist (R1881) in culture medium using a Bioraptr Flying Reagent Dispenser (FRD) workstation (Beckman Coulter, Indianapolis, IN, USA). The plates were incubated at a 37C and 5% CO2 for 16 h. After 1 uL of LiveBLAzerTM B/G FRET substrate was added using a Bioraptr FRD, the plates were incubated at room temperature for 2 h and fluorescence intensity was measured by an Envision plate reader (PerkinElmer, Shelton, CT). For cell viability readout that measures cytotoxicity, 4 ul/well of CellTiter-Glo reagent was added into the assay plates using a Bioraptr FRD. After 30 min incubation at room temperature, the luminescence intensity in the plates was measured using a ViewLux (PerkinElmer) plate reader.

Q: Which Potency does the source give for `CN/C(=N\[N+](=O)[O-])NCC1CCOC1` (stereo not given) here?
A: inactive

Q: With `COP(N)(=S)Oc1ccccc1C(=O)OC(C)C` (stereo not given) as the molecule, how does the Potency read?
A: inactive

Q: Which Potency does the source give for `COC(=O)C(c1ccccc1)C1CCCCN1` (stereo not given) here?
A: inactive

Q: For `CCSC(=O)N(CC)C1CCCCC1`, which Potency is on record?
A: inactive

Q: With `CC(Cl)(Cl)[N+](=O)[O-]` as the molecule, how does the Potency read?
A: inactive

Q: Which Potency does the source give for `CC1CN1P(=O)(N1CC1C)N1CC1C` (stereo not given) here?
A: inactive

Q: For `C[C@@H]1CN(C2CCC(C#N)(c3ccc(F)cc3)CC2)CC[C@]1(C(=O)O)c1ccccc1` (stereo not given in full), which Potency is on record?
A: inactive

Q: For `OCCBr`, which Potency is on record?
A: inactive

Q: Which Potency does the source give for `O=C1OC(=O)C2C1C1(Cl)C(Cl)=C(Cl)C2(Cl)C1(Cl)Cl` (stereo not given) here?
A: inactive

Q: With `CCCCOP(=O)(O)OCCCC` as the molecule, how does the Potency read?
A: inactive

Q: Which Potency does the source give for `NC(=O)c1cc([N+](=O)[O-])cc([N+](=O)[O-])c1` here?
A: inactive

Q: Which Potency does the source give for `O=c1oc2ccccc2c(O)c1C1CCCc2ccccc21` (stereo not given) here?
A: inactive

Q: With `C#C[C@]1(O)C=C[C@H]2[C@@H]3CCC4=CC(=O)CC[C@@H]4[C@H]3CC[C@@]21CC` as the molecule, how does the Potency read?
A: inactive

Q: Which Potency does the source give for `Nc1cc2c3c(c1)C(c1ccccc1)=N[C@@H](NC(=O)c1cccnc1)C(=O)N3CC2` here?
A: inactive

Q: For `N#Cc1c(Cl)cccc1Cl`, which Potency is on record?
A: inactive

Q: With `ClCCOCOCCCl` as the molecule, how does the Potency read?
A: inactive

Q: For `O=C(O)c1cccc(Cl)c1`, which Potency is on record?
A: inactive

Q: With `CNCC(=O)c1ccc(O)c(O)c1` as the molecule, how does the Potency read?
A: inactive

Q: Which Potency does the source give for `O=C(N[C@H]1CN2CCC1CC2)c1cc2ccoc2cn1` here?
A: inactive

Q: For `O=C(Oc1ccc(Br)cc1)N1CCN2CCC1CC2`, which Potency is on record?
A: inactive

Q: With `CS(=O)(=O)c1cc(C(F)(F)F)ccc1C(=O)c1cnoc1C1CC1` as the molecule, how does the Potency read?
A: inactive

Q: For `O=[N+]([O-])c1cccc(O)c1`, which Potency is on record?
A: inactive

Q: With `C[C@H]1CCC[C@H](O)CCCCCc2cc(O)cc(O)c2C(=O)O1` as the molecule, how does the Potency read?
A: inactive

Q: Which Potency does the source give for `CC(=O)[C@H]1CC[C@H]2[C@@H]3CC[C@H]4C[C@H](O)CC[C@]4(C)[C@H]3C(=O)C[C@]12C` here?
A: inactive

Q: Which Potency does the source give for `O=C(CCCN1CCC(n2c(=O)[nH]c3ccccc32)CC1)c1ccc(F)cc1` here?
A: inactive

Q: Which Potency does the source give for `O=C(Cc1ccccc1)OCc1ccccc1` here?
A: inactive

Q: For `NC1=NC(=O)C(c2ccccc2)O1` (stereo not given), which Potency is on record?
A: inactive

Q: For `CSc1ccc(C(=O)C(C)(C)N2CCOCC2)cc1`, which Potency is on record?
A: inactive

Q: With `COc1cc(C[C@@H](C)N)c(OC)cc1C` as the molecule, how does the Potency read?
A: inactive

Q: For `O=[N+]([O-])c1cccc2cccnc12`, which Potency is on record?
A: inactive

Q: With `ClC(Cl)(Cl)C(Cl)(Cl)Cl` as the molecule, how does the Potency read?
A: inactive

Q: With `[Cl][Sn]([Cl])([Cl])[Cl]` as the molecule, how does the Potency read?
A: inactive

Q: Which Potency does the source give for `N#CCNCC#N` here?
A: inactive

Q: Which Potency does the source give for `Clc1cccc(N2CCNCC2)c1` here?
A: inactive

Q: For `O=C(Nc1ccccc1)N(Cc1ccc(Cl)cc1)C1CCCC1`, which Potency is on record?
A: inactive

Q: For `CNC(=O)Oc1cccc(C(C)C)c1`, which Potency is on record?
A: inactive

Q: Which Potency does the source give for `COC(C)(C)C` here?
A: inactive

Q: With `Nc1c(Br)cc([N+](=O)[O-])cc1[N+](=O)[O-]` as the molecule, how does the Potency read?
A: inactive

Q: For `O=[N+]([O-])c1cc(Cl)c(Cl)c(Cl)c1`, which Potency is on record?
A: inactive

Q: For `Cc1ccccc1CO[C@@H]1C[C@@]2(C(C)C)CC[C@]1(C)O2`, which Potency is on record?
A: inactive
